# Calls of active or inactive are those of the source. Rule for the calls: active = hit-call score of the fitted dose curve at least 0.9, where 1 is the maximum; inactive = score below 0.9.
# Target: Heat shock factor protein 1 (Homo sapiens) (UniProt Q00613)
# Assay: ATG_HSE_CIS: Attagene CIS-FACTORIAL HepG2 Assay for human Heat Shock Transcription Factor 1 (HSE) (AID 2282953)
# Settings: HepG2 HSE cis-reporter, Attagene RNA transcription; actives raise or lower the signal
# Description: ATG_CIS is a cell-based, multiplexed-readout assay that uses HepG2, a human liver cell line, with measurements taken at 24 hours after chemical dosing in a 24-well plate.ATG_HSE_CIS is one of 52 assay component(s) measured or calculated from the ATG_CIS assay. It is designed to make measurements of mRNA induction, a form of inducible reporter, as detected with fluorescence intensity signals by Reverse transcription polymerase chain reaction (RT-PCR) and Capillary electrophoresis technology.Data from the assay component ATG_HSE_CIS was analyzed into 1 assay endpoint. This assay endpoint, ATG_HSE_CIS, was analyzed with bidirectional fitting relative to DMSO as the negative control and baseline of activity. Using a type of inducible reporter, measures of mRNA for gain or loss-of-signal activity can be used to understand the reporter gene at the transcription factor-level as they relate to the gene HSF1. Furthermore, this assay endpoint can be referred to as a primary readout, because this assay has produced multiple assay endpoints where this one serves a reporter gene function. To generalize the intended target to other relatable targets, this assay endpoint is annotated to the dna binding intended target family, where the subfamily is heat shock protein.
# Human liver HepG2 cells are transiently transfected with multiple reporter transcription units (MRTUs) in 6-well plates using FuGene 6 reagent (Roche; 3 ml FuGene/1 mg DNA). The MRTU constructs are regulated by a cis-regulating element (promoter). […] A major difference between the CIS and TRANS system is that in CIS activities of endogenous TFs are measured, whereas the TRANS assay evaluates changes in activities of exogenous, chimeric NR-Gal4 proteins. […] At the end of 24 hour incubation, total RNA was isolated using TriZol reagent (Invitrogen). The isolated RNA is then reverse-transcribed using oligo(dT) primer and Mo-MLV reverse transcriptase (Invitrogen) with DNAse I (Ambion) treatment for 30 min. The one-tenth of the produced cDNA was amplified by PCR using Taq DNA polymerase (Invitrogen) and two reporter sequence-specific primers. The PCR products were fluorescently labeled by primer extension with 6-arboxyfluorescein (6-FAM) 5'-labeled reporter sequence-specific primer (2 min at 95 C, 20 s at 68 C and 10 min at 72 C) and these products were digested with 5U of HpaI (New England Biolabs) for 2h at 37 C. The fragments were purified using Qiaquick PCR columns (Qiagen), analyzed on an ABI 3130xL genetic analyzer (Applied Biosystems) with peak positions identified by using a set of X-rhodamine (ROX)-labeled MapMarker1000 molecular weight standards (BioVentures). The raw capillary electrophoresis data was processed using Attagraph software (Attagene).
# Sequence of Heat shock factor protein 1 (Homo sapiens) (Q00613 whole entry, looked up): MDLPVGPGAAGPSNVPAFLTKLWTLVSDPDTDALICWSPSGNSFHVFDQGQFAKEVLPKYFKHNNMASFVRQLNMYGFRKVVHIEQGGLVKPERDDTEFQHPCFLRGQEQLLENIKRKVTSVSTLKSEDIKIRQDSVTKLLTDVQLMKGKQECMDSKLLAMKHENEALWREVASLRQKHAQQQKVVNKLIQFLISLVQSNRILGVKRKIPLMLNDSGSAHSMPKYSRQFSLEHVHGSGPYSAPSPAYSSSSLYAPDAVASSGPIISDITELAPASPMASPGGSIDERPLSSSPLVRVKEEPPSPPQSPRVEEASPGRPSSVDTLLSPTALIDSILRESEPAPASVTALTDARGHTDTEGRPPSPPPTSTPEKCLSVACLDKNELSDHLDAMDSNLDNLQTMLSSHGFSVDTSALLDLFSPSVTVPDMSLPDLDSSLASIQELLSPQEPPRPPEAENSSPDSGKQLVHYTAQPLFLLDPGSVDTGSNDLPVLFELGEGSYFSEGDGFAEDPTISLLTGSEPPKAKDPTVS
SMILES,outcome,AC50
O=NN1CCCC1,inactive,–
COC(=O)C(F)(F)C(F)(F)OC(F)(C(F)(F)F)C(F)(F)OC(F)=C(F)F (stereo not given),inactive,–
CC(C)(C)OOC(C)(C)C,inactive,–
Clc1ccc(Oc2ccccc2)cc1,inactive,–
Oc1ccc(I)cc1,inactive,–
CCOP(=S)(OCC)SCSc1ccc(Cl)cc1,inactive,–
Cc1c([N+](=O)[O-])cc2c(c1[N+](=O)[O-])C(C)(C)CC2(C)C,inactive,–
Cc1cc(C)c(C(=O)P(=O)(c2ccccc2)c2ccccc2)c(C)c1,–,62.5 µM (active)
FC(F)(F)c1ccc(Cl)cc1,inactive,–
O=C(O)C(F)(F)OC(F)(F)C(F)(F)OC(F)(F)C(=O)O,inactive,–
CCCCOCC1CO1 (stereo not given),inactive,–
COC(N)=O,inactive,–
O=C(O)C1C(C(=O)O)C2(Cl)C(Cl)=C(Cl)C1(Cl)C2(Cl)Cl (stereo not given),inactive,–
c1ccc(OP(Oc2ccccc2)Oc2ccccc2)cc1,inactive,–
CCOC(=O)c1ccccc1N,inactive,–
CO/N=C(/C(=O)OC)c1ccccc1COc1ccccc1C,–,150 µM (active)
C/C(=N\NC(=O)Nc1cc(F)cc(F)c1)c1ncccc1C(=O)O,inactive,–
FC(F)(F)C(F)(C(F)(F)F)C(F)(F)C(F)(F)CC1CO1 (stereo not given),inactive,–
OCC(F)(F)OC(F)(F)C(F)(F)OC(F)(F)CO,inactive,–
CCOC(=O)c1ccccc1C(=O)OCC,inactive,–

SMILES,outcome,AC50
O=C(O)C(Cl)Cl,inactive,–
CC(O)C#N (stereo not given),inactive,–
Cc1ccc(N)cc1N,inactive,–
CCOP(=S)(NC(C)C)Oc1ccccc1C(=O)OC(C)C (stereo not given),inactive,–
O=P(OCC(Br)CBr)(OCC(Br)CBr)OCC(Br)CBr (stereo not given),inactive,–
CCN(CC)c1ccccc1,inactive,–
CCOP(=O)(O)C(N)=O,inactive,–
N#C/C=C/c1ccccc1,inactive,–
CCOP(=S)(S)OCC,–,157 µM (active)
N#Cc1c(-c2ccc(Cl)cc2)[nH]c(C(F)(F)F)c1Br,–,47.3 µM (active)
CCC1(c2ccccc2)C(=O)N=C(O)NC1=O (stereo not given),inactive,–
O=c1ssc(Cl)c1Cl,–,61.2 µM (active)
O=[N+]([O-])c1cc(Cl)ccc1Cl,inactive,–
CC(Cc1ccc(OCC(=O)O)cc1)NCC(O)c1csc(C(F)(F)F)n1 (stereo not given),inactive,–
CC(C)(C)c1ccccc1OP(=O)(Oc1ccccc1)Oc1ccccc1,inactive,–
OCC(F)(F)OC(F)(F)C(F)(F)OC(F)(F)C(F)(F)OC(F)(F)CO,inactive,–
ClC1=C(Cl)C2(Cl)C3C(Cl)C(Cl)CC3C1(Cl)C2(Cl)Cl (stereo not given),–,50 µM (active)
[N-]=[N+]=[N-],inactive,–
CCCCC(CC)COP(=O)(Oc1ccccc1)Oc1ccccc1 (stereo not given),–,72 µM (active)
CSC(C)(C)C=NO,inactive,–
